In PubChem BioAssay AID1159580 (chemical genetic matrix, 2015):
The whole screen tested about 5,500 compounds, of which about 2,000 (36%) were called active. Inconclusive results (about 18%) are left out. Rule as the data show it: active = normalized growth mostly below about 0.91 (no sharp cut-off); inconclusive = no clear call, values can overlap the other calls; inactive = mostly above about 0.92. Some of the results follow.

Assay: chemical genetic growth profiling, strain panel (AID 1159580);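 also: tested at 20 µM; growth read once vehicle control cultures reached saturation at 30 °C; 1 = growth at the plate median or of vehicle wells; lower values mean less growth of the strain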
Details: growth OD

Measured: normalized growth

CN(C)CCC[C@@]1(c2ccc(F)cc2)OCc2cc(C#N)ccc21
inactive: S. cerevisiae deletion strains, locus YAL013W, strain DEP1, hits give low values 1.02 | S. cerevisiae deletion strains, locus YBR021W, strain FUR4, hits give low values 1.02 | S. cerevisiae deletion strains, locus YBR229C, strain ROT2, hits give low values 1.01 | S. cerevisiae deletion strains, locus YCL029C, strain bik1, hits give low values 1.02 | S. cerevisiae deletion strains, locus YDL035C, strain GPR1, hits give low values 1.02 | S. cerevisiae deletion strains, locus YDL074C, strain BRE1, hits give low values 1.02 | S. cerevisiae deletion strains, locus YDL101C, strain DUN1, hits give low values 1.02 | S. cerevisiae deletion strains, locus YDL134C, strain PPH21, hits give low values 1.01 | S. cerevisiae deletion strains, locus YDL185W, strain tfp1, hits give low values 1.03 | S. cerevisiae deletion strains, locus YDL192W, strain arf1, hits give low values 1.02 | S. cerevisiae deletion strains, locus YDR101C, strain arx1, hits give low values 1.02 | S. cerevisiae deletion strains, locus YDR150W, strain NUM1, hits give low values 1.02 | S. cerevisiae deletion strains, locus YDR162C, strain NBP2, hits give low values 1.01 | S. cerevisiae deletion strains, locus YDR318W, strain mcm21, hits give low values 1.03 | S. cerevisiae deletion strains, locus YDR388W, hits give low values 1.02 | S. cerevisiae deletion strains, locus YDR502C, strain sam2, hits give low values 1.02 | S. cerevisiae deletion strains, locus YEL061C, strain CIN8, hits give low values 1.01 | S. cerevisiae deletion strains, locus YER110C, hits give low values 1.03 | S. cerevisiae deletion strains, locus YER155C, strain BEM2, hits give low values 1.01 | S. cerevisiae deletion strains, locus YER167W, strain BCK2, hits give low values 1.02 | S. cerevisiae deletion strains, locus YGL078C, strain dbp3, hits give low values 1.03 | S. cerevisiae deletion strains, locus YGL086W, strain mad1, hits give low values 1.02 | S. cerevisiae deletion strains, locus YGL248W, strain PDE1, hits give low values 1.02 | S. cerevisiae deletion strains, locus YGR078C, strain PAC10, hits give low values 1.03 | S. cerevisiae deletion strains, locus YGR135W, strain pre9, hits give low values 1.03 | S. cerevisiae deletion strains, locus YGR229C, strain SMI1, hits give low values 1.02 | S. cerevisiae deletion strains, locus YGR252W, strain gcn5, hits give low values 1.06 | S. cerevisiae deletion strains, locus YHR030C, strain SLT2, hits give low values 1.01 | S. cerevisiae deletion strains, locus YHR079C, strain IRE1 (second series), hits give low values 1.02 | S. cerevisiae deletion strains, locus YHR094C, strain hxt1, hits give low values 1.02 | S. cerevisiae deletion strains, locus YHR129C, strain ARP1, hits give low values 1.01 | S. cerevisiae deletion strains, locus YHR200W, strain rpn10, hits give low values 1.02 | S. cerevisiae deletion strains, locus YIL066C, strain RNR3, hits give low values 1.03 | S. cerevisiae deletion strains, locus YIL073C, strain SPO22, hits give low values 1.06 | S. cerevisiae deletion strains, locus YIL125W, strain kgd1, hits give low values 1.02 | S. cerevisiae deletion strains, locus YIR030C, strain dcg1, hits give low values 1.02 | S. cerevisiae deletion strains, locus YJL095W, strain BCK1, hits give low values 1.02 | S. cerevisiae deletion strains, locus YJL134W, strain LCB3, hits give low values 1.03 | S. cerevisiae deletion strains, locus YJL168C, strain set2, hits give low values 1.02 | S. cerevisiae deletion strains, locus YJL187C, strain SWE1 (second series), hits give low values 1.02 | S. cerevisiae deletion strains, locus YJR043C, strain POL32, hits give low values 1.01 | S. cerevisiae deletion strains, locus YJR075W, strain HOC1, hits give low values 1.01 | S. cerevisiae deletion strains, locus YKL009W, strain mrt4, hits give low values 1.03 | S. cerevisiae deletion strains, locus YKL068W, hits give low values 1.02 | S. cerevisiae deletion strains, locus YKL085W, strain MDH1 (second series), hits give low values 0.999 | S. cerevisiae deletion strains, locus YKL085W, strain MDH1, hits give low values 0.999 | S. cerevisiae deletion strains, locus YKL190W, strain CNB1, hits give low values 1.03 | S. cerevisiae deletion strains, locus YKR001C, strain vps1, hits give low values 1.03 | S. cerevisiae deletion strains, locus YLR039C, strain RIC1, hits give low values 1.04 | S. cerevisiae deletion strains, locus YLR058C, strain SHM2, hits give low values 1.02 | S. cerevisiae deletion strains, locus YLR102C, strain apc9, hits give low values 1.02 | S. cerevisiae deletion strains, locus YLR262C, strain YPT6, hits give low values 1.04 | S. cerevisiae deletion strains, locus YLR268W, strain sec22, hits give low values 1.01 | S. cerevisiae deletion strains, locus YLR330W, strain CHS5, hits give low values 1.01 | S. cerevisiae deletion strains, locus YLR342W, strain FKS1 (second series), hits give low values 1.03 | S. cerevisiae deletion strains, locus YLR371W, strain rom2, hits give low values 1.02 | S. cerevisiae deletion strains, locus YLR418C, strain cdc73, hits give low values 1 | S. cerevisiae deletion strains, locus YML016C, strain PPZ1, hits give low values 1.02 | S. cerevisiae deletion strains, locus YML032C, strain rad52, hits give low values 1.02 | S. cerevisiae deletion strains, locus YML124C, strain tub3, hits give low values 1.01 | S. cerevisiae deletion strains, locus YMR078C, strain ctf18, hits give low values 1.03 | S. cerevisiae deletion strains, locus YMR223W, strain ubp8, hits give low values 1.04 | S. cerevisiae deletion strains, locus YMR263W, strain SAP30, hits give low values 1.02 | S. cerevisiae deletion strains, locus YMR307W, strain GAS1, hits give low values 1.05 | S. cerevisiae deletion strains, locus YNL067W, strain RPL9B, hits give low values 1.02 | S. cerevisiae deletion strains, locus YNL128W, strain TEP1, hits give low values 1.02 | S. cerevisiae deletion strains, locus YNL153C, strain GIM3, hits give low values 1.01 | S. cerevisiae deletion strains, locus YNL233W, strain BNI4, hits give low values 1.01 | S. cerevisiae deletion strains, locus YNL250W, strain rad50, hits give low values 1.03 | S. cerevisiae deletion strains, locus YNL271C, strain bni1, hits give low values 1.03 | S. cerevisiae deletion strains, locus YNL298W, strain CLA4, hits give low values 1.04 | S. cerevisiae deletion strains, locus YNL307C, strain MCK1, hits give low values 1.02 | S. cerevisiae deletion strains, locus YNL322C, strain KRE1, hits give low values 1.01 | S. cerevisiae deletion strains, locus YNR052C, strain pop2, hits give low values 1.02 | S. cerevisiae deletion strains, locus YOL006C, strain TOP1, hits give low values 1.05 | S. cerevisiae deletion strains, locus YOL012C, strain htz1 1.16 | S. cerevisiae deletion strains, locus YOL147C, strain pex11, hits give low values 1.02 | S. cerevisiae deletion strains, locus YOR061W, strain CKA2, hits give low values 1.02 | S. cerevisiae deletion strains, locus YOR069W, strain VPS5, hits give low values 1.01 | S. cerevisiae deletion strains, locus YOR136W, strain idh2, hits give low values 1.02 | S. cerevisiae deletion strains, locus YOR144C, strain elg1, hits give low values 1.02 | S. cerevisiae deletion strains, locus YOR184W, strain ser1, hits give low values 1.03 | S. cerevisiae deletion strains, locus YOR316C, strain cot1, hits give low values 1.02 | S. cerevisiae deletion strains, locus YPL055C, strain LGE1, hits give low values 1.03 | S. cerevisiae deletion strains, locus YPL241C, strain CIN2, hits give low values 1.01 | S. cerevisiae deletion strains, locus YPR119W, strain clb2, hits give low values 1.01 | S. cerevisiae deletion strains, locus YPR141C, strain kar3, hits give low values 1.03 | S. cerevisiae deletion strains, locus YPR163C, strain tif3, hits give low values 1.02 | S. cerevisiae deletion strains, locus YPR167C, strain met16, hits give low values 1.02 | S. cerevisiae deletion strains, strain wtn01, hits give low values 1.01 | S. cerevisiae strains, strain wild type, hits give low values 1.02
